Experimental data published in PubChem BioAssay AID743060 (The Scripps Research Institute Molecular Screening Center, 2013).
Several values for one entry are separate records, joined by “and”; a condition that tells them apart may be missing. Equal values may be shown once.

Test: inhibitors of T. brucei MetRS aminoacylation, late-stage follow-up, biochemical, radioactivity, round 1 (AID 743060)
Settings: purified enzyme, radiolabel aminoacylation, scintillation, 2 h; at 10 µM; stronger effect = higher value

| Structure (SMILES) | inhibition |
| --- | --- |
| O=C(Nc1ccc(F)c(Cl)c1)C1CC(=O)n2c(nc3ccccc32)N1 (stereo unspecified) | 90.3% and 93.6% |
| O=C(NCCc1nc2ccccc2[nH]1)c1ccc(Cl)cc1Cl | 94.9% |
| Oc1c(Cl)cc(Cl)cc1CNc1nc2ccccc2[nH]1 | 98.7% |
| Clc1ccc(-c2nnc(SCc3nc4ccccc4[nH]3)o2)c(Cl)c1 | 97% |
| COc1ccccc1-n1c(SCC(=O)Nc2ccc(Cl)cc2)nc(O)c(Cc2ccccc2)c1=O | 67% |
| CCN(CC)C(=O)C(=O)c1cn(CC(=O)Nc2cccc(C(F)(F)F)c2)c2ccccc12 | 99.5% |
| O=C(CCC(=O)Nc1cccc([N+](=O)[O-])c1)NN=Cc1cccs1 | 74.3% |
| COc1ccc2[nH]c3nc(SCC(=O)Nc4ccc5c(c4)OCO5)nnc3c2c1 | 65.6% |
| Cc1cc2cc(C(=O)N3CCCC(c4nc5ccccc5[nH]4)C3)ccc2o1 (stereo unspecified) | 78.2% |
| O=C1CC(N(CCc2ccccc2)C(=S)Nc2ccccc2)C(=O)N1c1ccc(Br)cc1 (stereo unspecified) | 97.3% |
| O=C(Cn1cc(C(=O)c2ccccc2)c2ccccc21)Nc1cccc(C(F)(F)F)c1 | 65.9% |
| O=C(CC=NOCc1ccc([N+](=O)[O-])cc1)Nc1ccc(Cl)cc1 | 86.5% |
| O=C1[C@@H]2Cc3c([nH]c4ccccc34)C(c3cccc([N+](=O)[O-])c3)N2C(=O)CN1CCCO (stereo partly specified) | 97.5% |
| Cc1ccc(NC(=O)CN(C)C(=O)CCSc2ccc(F)cc2)cc1 | 67.3% |
| COc1ccc(NC(=O)CSc2nnc3c4cc(C)ccc4n(C)c3n2)cc1 | -7.1% |
| O=C(NCc1nc2ccccc2[nH]1)C1=C[C@H](c2ccc3c(c2)OCO3)C[C@H](OCCCCO)O1 | 79.4% |
